KCNQ2 enhance = KCNQ2 (rat) channel potentiation; B-score at 10 µM; CHO-K1 KCNQ2, FluxOR thallium flux fluorescence; hits give high values; hit rate 0.54% among 310,000; O88943;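 active means fluorescence ratio B-score at least 3 SD of library B-scores, with initial fluorescence B-score within 3 of them, cut at about 5.3 in these data; same plate scores as AID 2156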;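 further: B-score of peak minus minimum over baseline fluorescence ratio after K+ and Tl+ stimulus; positive B-score means potentiation of KCNQ2 with more thallium influx and brighter signal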
KCNQ2 inh = inhibitors of rat KCNQ2 potassium channel; O88943; CHO-K1 KCNQ2, FluxOR thallium flux, 20 min; hits give low values; B-score at 10 µM; hit rate 1.1% among 310,000;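 active means fluorescence ratio B-score at most minus 3 library SDs, with starting brightness B-score within 2 library SDs, cut at about -5.5 in these data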
KCNQ2 inh conf = rat KCNQ2 channel inhibition, confirmatory screen; shares compounds with KCNQ2 inh; KCNQ2-expressing cells, thallium flux; hits give low values; activity change, negative = inhibition, % at 10 µM; hit rate 57% among 1,000; AID 493025
KCNQ1 spec = human KCNQ1 activity in KCNQ2 inhibitor specificity screen. shares compounds with KCNQ2 inh. KCNQ1-expressing cells, FluxOR thallium flux fluorescence; hits give low values. activity change, negative = inhibition, % at 10 µM. hit rate 15% among 1,000. AID 493026;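 active means activity change at least 3 SD of negative controls below their mean in both duplicate wells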;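 further: CHO cells stably transfected with KCNQ1 and depolarized by potassium stimulus; peak minus minimum fluorescence over baseline after thallium addition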
Target sequence (P51787 whole entry, looked up): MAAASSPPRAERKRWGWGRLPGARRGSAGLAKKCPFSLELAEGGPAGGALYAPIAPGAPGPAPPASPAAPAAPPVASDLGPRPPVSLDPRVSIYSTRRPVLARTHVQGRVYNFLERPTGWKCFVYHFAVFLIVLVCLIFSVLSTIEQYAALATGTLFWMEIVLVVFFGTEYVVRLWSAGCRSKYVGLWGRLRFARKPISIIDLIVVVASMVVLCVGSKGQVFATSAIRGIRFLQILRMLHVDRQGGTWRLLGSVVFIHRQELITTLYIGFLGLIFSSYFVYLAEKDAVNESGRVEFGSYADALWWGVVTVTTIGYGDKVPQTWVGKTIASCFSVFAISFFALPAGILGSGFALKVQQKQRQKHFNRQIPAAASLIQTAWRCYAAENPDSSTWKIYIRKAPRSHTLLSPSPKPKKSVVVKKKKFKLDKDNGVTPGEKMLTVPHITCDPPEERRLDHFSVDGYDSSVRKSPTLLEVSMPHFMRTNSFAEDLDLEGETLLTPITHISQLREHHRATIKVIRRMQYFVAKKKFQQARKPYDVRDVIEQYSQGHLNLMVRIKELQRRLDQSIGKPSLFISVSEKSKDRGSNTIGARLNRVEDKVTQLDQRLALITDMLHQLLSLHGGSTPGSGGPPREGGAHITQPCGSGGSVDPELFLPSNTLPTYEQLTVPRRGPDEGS
CHO parental ctr = counter-screen for KCNQ2 inhibitors: effect in parental CHO cells; AID 493029; hit rate 14% among 1,000; shares compounds with KCNQ2 inh; activity change, % at 10 µM; thallium flux counter-screen; hits give low values
KCNQ2 inh confirm = confirmation of rat KCNQ2 potassium channel inhibitors. shares compounds with KCNQ2 inh. KCNQ2-expressing cells, automated patch clamp current. calls only at 10 µM. hit rate 49% among 550. AID 588531
Of the large screens only hits and unclear results are named; the others gave an inactive call (follow-up assays come after a bar, where shown). An excerpt weighted towards active compounds, which were near 1.6% of everything screened. Unless noted, how the calls were made is not given here.

COc1cccc(C(=O)Nc2cccc(C(=O)NCC(C)C)c2)c1	KCNQ2 inh -6.7 | KCNQ2 inh conf inactive | KCNQ1 spec inactive | CHO parental ctr inactive
COc1ccc(Br)cc1CNC(=O)CN1C(=O)C(c2ccccc2)Oc2cccnc21 (stereo not given)	KCNQ2 inh -7 | KCNQ2 inh conf -26% | KCNQ1 spec inactive | CHO parental ctr inactive | KCNQ2 inh confirm active
CCN1CCN(c2oc(COc3ccc(-c4ccccc4)cc3)nc2C#N)CC1	none (no result: KCNQ2 enhance)
COc1ccc(/C=N/c2sc3c(c2C#N)CCN(Cc2ccccc2)C3)c(O)c1	none (no result: KCNQ2 enhance)
Cc1ccc2c(C)c(C(=O)N3CCCC(C(N)=O)C3)oc2c1C (stereo not given)	none
COc1ccc(NC(=O)COc2ccc(C(=O)OCC(=O)N(C(C)C)C(C)C)cc2OC)cc1	none (no result: KCNQ2 enhance)
COc1cc(C(C[N+](=O)[O-])c2c(N)n(C)c(=O)n(C)c2=O)ccc1O (stereo not given)	none (no result: KCNQ2 enhance)
CC1Oc2ccccc2N(CC(=O)N(Cc2ccccc2)Cc2ccccn2)C1=O (stereo not given)	KCNQ2 inh -7.2 | KCNQ2 inh conf -16% | KCNQ1 spec inactive | CHO parental ctr inactive | KCNQ2 inh confirm active
Cc1sc2nc(C(C)C)nc(SCC(=O)N3c4ccccc4CC3C)c2c1C (stereo not given)	none
COc1ccccc1N1CCN(C(=O)c2cc3c(s2)-c2ccccc2OC3)CC1	none (no result: KCNQ2 enhance)
CCOC(=O)C1=C(C)N(c2ccc(OCC)cc2)C(=O)/C1=C\c1ccco1	none (no result: KCNQ2 enhance)
CCOC(=O)C1C(=O)C=C(c2ccc(C)cc2)CC1c1ccccc1 (stereo not given)	KCNQ2 inh -7.15 | KCNQ2 inh conf -26.0% | KCNQ1 spec inactive | CHO parental ctr inactive | KCNQ2 inh confirm inactive
CCc1cccc(N(C(=O)c2csnn2)C(C(=O)NC2CCCCC2)c2cccnc2)c1 (stereo not given)	none
CCN(Cc1ccccc1)C(c1ccc(C)cc1)c1nnnn1C(C)(C)CC (stereo not given)	KCNQ2 inh -8.77 | KCNQ2 inh conf -28.0% | KCNQ1 spec inactive | CHO parental ctr inactive | KCNQ2 inh confirm inactive
COc1cccc(NC(=O)N2CCC(NC(=O)c3ccco3)CC2)c1	none
Cc1cc(OCC(=O)NCC(c2cccs2)N2CCOCC2)ccc1C(C)C (stereo not given)	none (no result: KCNQ2 enhance)
CC(C)=CCc1cc2c(=O)c3c(O)c4c(cc3oc2c(O)c1O)OC(C)C4(C)C (stereo not given)	KCNQ2 inh -8.55 | KCNQ2 inh conf inactive | KCNQ1 spec inactive | CHO parental ctr inactive
Cc1csc(SC(C)C(=O)NCC2CCCO2)n1 (stereo not given)	none
Cc1ccc(C)c(CN2CCCN(Cc3cc(C)ccc3C)S2(=O)=O)c1	none (no result: KCNQ2 enhance)
CC(=O)Nc1cc(C(=O)N2CCc3ccccc3C2)ccc1Sc1ccc(Cl)cc1	none (no result: KCNQ2 enhance)
CCOc1cc(CNc2cccc3ccccc23)cc(Br)c1OCC(=O)NC(C)(C)C	KCNQ2 inh -6.85 | KCNQ2 inh conf inactive | KCNQ1 spec inactive | CHO parental ctr inactive
CCOC(=O)c1ccc(NC(=S)NNC(=O)c2cc(-c3cccnc3)nc3ccccc23)cc1	none (no result: KCNQ2 enhance)
NC(=O)C1CCN(S(=O)(=O)c2cc3c4c(c2)CCN4C(=O)CC3)CC1	none
COc1ccc(-c2nc(CSCC(=O)NC3CCCc4ccccc43)c(C)o2)cc1OC (stereo not given)	KCNQ2 inh -10.2 | KCNQ2 inh conf inactive | KCNQ1 spec inactive | CHO parental ctr inactive
CC1CCN(C(=O)CSc2nc3ccccc3c(=O)n2Cc2ccc3c(c2)OCO3)CC1	KCNQ2 inh -7.33 | KCNQ2 inh conf inactive | KCNQ1 spec inactive | CHO parental ctr inactive
CCOc1ccc(C2=NNC(c3cccnc3)=Nc3ccc(OC)cc32)cc1	none (no result: KCNQ2 enhance)
Cc1ccc(O)c(NC(=O)c2onc(C)c2Cl)c1	none (no result: KCNQ2 enhance)
O=C(c1sc2ccccc2c1Cl)N1CCN(c2ccccc2F)CC1	none (no result: KCNQ2 enhance)
Cc1nc(C(=O)Nc2ccc(Cl)cc2Cl)nn1-c1cc(OC(C)C)c(Cl)cc1Cl	none (no result: KCNQ2 enhance)
Cc1ccccc1Nc1nc(N)nc(CSc2ccc(F)cc2)n1	none (no result: KCNQ2 enhance)
NC(=O)CSc1nc2cc(Cl)ccc2c(=O)n1C1CCCCC1	none (no result: KCNQ2 enhance)
CC(C)(C)n1nnnc1C(c1ccc(F)cc1)N(Cc1ccc(F)cc1)Cc1ccco1 (stereo not given)	KCNQ2 inh -10.6 | KCNQ2 inh conf -30.5% | KCNQ1 spec inactive | CHO parental ctr inactive | KCNQ2 inh confirm inactive
COC(=O)c1cn(NC(=O)C2CCC(C)CC2)c(=O)c2ccccc12 (stereo not given)	none (no result: KCNQ2 enhance)
O=C(NCCCN1CCN(c2ccc(F)cc2)CC1)NC12CC3CC(CC(C3)C1)C2	KCNQ2 inh -8.16 | KCNQ2 inh conf inactive | KCNQ1 spec inactive | CHO parental ctr inactive
CCOc1ccc(CN(C)C(=O)CNC(=O)c2ccccc2)cc1	none (no result: KCNQ2 enhance)
CCn1c(C(=O)N2CCc3ccccc3C2)cc2oc3ccccc3c21	KCNQ2 inh -6.82 | KCNQ2 inh conf -44.5% | KCNQ1 spec -52.0% | CHO parental ctr -43.5%
CCCN(CCC)C(=O)c1cc(-c2ccc3c(c2)OCO3)nc2ccccc12	KCNQ2 inh -8.48 | KCNQ2 inh conf -26.5% | KCNQ1 spec inactive | CHO parental ctr inactive | KCNQ2 inh confirm active
S=C(NCCc1ccccc1)Nc1nccs1	none (no result: KCNQ2 enhance)
CC1CCN(C(C(=O)Nc2ccc3c(c2)OCO3)c2ccccc2)CC1 (stereo not given)	KCNQ2 inh -6.99 | KCNQ2 inh conf inactive | KCNQ1 spec inactive | CHO parental ctr inactive
CN(C)C(C(=O)Nc1cc(Cl)cc(Cl)c1)c1ccccc1 (stereo not given)	KCNQ2 inh -8.3 | KCNQ2 inh conf -29% | KCNQ1 spec inactive | CHO parental ctr inactive | KCNQ2 inh confirm active
O=c1c(Cc2c(F)cccc2Cl)c(O)ccn1Cc1ccc(F)cc1	none (no result: KCNQ2 enhance)
COc1ccc(OC)c(C(C(=O)NC2CCCCC2)N(C(=O)c2snc(C(N)=O)c2N)c2ccccc2OC)c1 (stereo not given)	none (no result: KCNQ2 enhance)
CCOC(=O)c1sc(NC(=O)c2cc(-c3ccccc3C)nc3ccccc23)c(C#N)c1C	KCNQ2 inh -8.98 | KCNQ2 inh conf -40.0% | KCNQ1 spec -35.5% | CHO parental ctr -26.0% | KCNQ2 inh confirm inactive
COc1ccc(-c2nc(CN3CCCCC3c3nccn3C)c(C)o2)c(C)c1C (stereo not given)	none (no result: KCNQ2 enhance)
CCOC(=O)c1c(-c2ccccc2)csc1NC(=O)CSc1ccccc1	KCNQ2 inh -8.24 | KCNQ2 inh conf -38.0% | KCNQ1 spec -27.0% | CHO parental ctr inactive | KCNQ2 inh confirm inactive
Clc1ccc(CN(CC2CCCO2)C(c2cccs2)c2nnnn2C2CCCC2)cc1 (stereo not given)	none (no result: KCNQ2 enhance)
CC1CN(S(=O)(=O)c2cccc(C(=O)N(CCc3ccccc3)Cc3ccccc3)c2)CC(C)O1 (stereo not given)	KCNQ2 inh -8.3 | KCNQ2 inh conf -32.5% | KCNQ1 spec -27.0% | CHO parental ctr inactive | KCNQ2 inh confirm active
CCOC(=O)c1c(C)[nH]c(C)c1S(=O)(=O)N(C)CC(=O)Nc1cccc(C)c1	none
